Giardia FBPA inh – Giardia lamblia aldolase inhibition; 0.71% of 290,000 active; purified Giardia FBPA; Potency, µM (doses to about 59.6 µM), most hits filed as inhibitors; note: nearly all actives have a fitted effect of over 55% in size
Target sequence (A8B2U2 whole entry, looked up): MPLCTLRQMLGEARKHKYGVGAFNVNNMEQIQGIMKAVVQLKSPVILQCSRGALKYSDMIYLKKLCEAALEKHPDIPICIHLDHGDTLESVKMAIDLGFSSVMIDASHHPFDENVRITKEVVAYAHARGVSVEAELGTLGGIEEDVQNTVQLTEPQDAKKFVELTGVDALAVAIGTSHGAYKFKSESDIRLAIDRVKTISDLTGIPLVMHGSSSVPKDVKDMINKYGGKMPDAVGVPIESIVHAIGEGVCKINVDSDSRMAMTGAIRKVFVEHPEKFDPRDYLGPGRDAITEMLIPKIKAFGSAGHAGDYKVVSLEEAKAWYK
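40 nM FBPA preincubated 10 min at RT with compound (up to 57.5 uM final), then substrate plus GAPDH/TPI/NAD/arsenate coupling and diaphorase/resazurin added. Fluorescence read after 20 min at RT, 525/598 nm.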
AmpC detergent – blocks E. coli AmpC beta-lactamase in detergent assay; P00811; AmpC hydrolysis of nitrocefin, absorbance 480 nm, 0.01% Triton; Potency, µM (highest dose often 114 µM), usual class: inhibitors; 0.041% of 370,000 active; AID 485294; note: nearly all actives have a fitted effect of over 25% in size
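AmpC (5.3 nM in the dispensed reagent) in 20 mM phosphate pH 7.0 with 0.01% (detergent screen) or 0.0001% Triton X-100 was preincubated with compounds for 15 min at room temperature. Nitrocefin was then added from an 800 uM solution, and hydrolysis was followed at 480 nm.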
AmpC no deterg – inhibitors of E. coli AmpC beta-lactamase without detergent. P00811. 0.52% of 330,000 active. AmpC nitrocefin hydrolysis, absorbance 480 nm, 0.0001% Triton. Potency, µM (series often up to 57.1 µM), actives largely listed as inhibitors. AID 485341; note: nearly all actives have a fitted effect of over 20% in size
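AmpC (5.3 nM in the dispensed reagent) in 20 mM phosphate pH 7.0 with 0.01% (detergent screen) or 0.0001% Triton X-100 was preincubated with compounds for 15 min at room temperature. Nitrocefin was then added from an 800 uM solution, and hydrolysis was followed at 480 nm.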
AMA1-RON2 inh – AMA1-RON2 (P. falciparum) interaction inhibition. AlphaScreen AMA1-biotinylated RON2 peptide binding. Potency, µM (series often up to 58.2 µM), actives largely listed as inhibitors. 0.2% of 360,000 active; note: nearly all actives have a fitted effect of over 45% in size
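AMA1 (3D7) with his tag at 25 nM final met compounds first, then biotinylated RON2 peptide at 25 nM; detection used donor plus acceptor beads, 10 µg/mL apiece, read by AlphaScreen after 30 min at room temperature.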
Numbers stand for hits; i = inactive; ? = inconclusive; nt = no result given; [ ] = remark or other dose. Rows were chosen to be rich in hits. Some 1.1% of all compounds tested hit in one or more screens of this group. Calls come from the whole dose curve; as a rule, active = well fitted curve in the direction sought with a large enough effect; inconclusive = small, poorly fitted or top-dose-only effect, or another doubt; inactive = no such curve, though single readings can be large; an effect the other way counts as inactive or inconclusive.

SMILES	Giardia FBPA inh	AmpC detergent	AmpC no deterg	AMA1-RON2 inh
COc1cc(NC(=O)CCS(=O)(=O)c2ccc3c(c2)CC(=O)N3C)cc(OC)c1OC	nt	i	nt	nt
Cc1ccc(N=Cc2cc(Cc3ccccc3Cl)cc([N+](=O)[O-])c2O)c(O)c1	?	i	i	10µM
COc1ccc(/C=C/C(=O)c2ccccc2)cc1COc1ccc(F)cc1	i	i	i	i
O=S1(=O)CC(N2CC=CC2)CN1C1CCCCC1 (centres undefined)	nt	nt	nt	i
CCN1CCN(c2cc(N3CCN(C(=O)c4ccco4)CC3)c3c4c(onc24)-c2ccccc2C3=O)CC1	?	i	i	22.4µM
O=C(O)CCNc1cc(N2CCN(C(=O)c3ccco3)CC2)c2noc3c2c1C(=O)c1ccccc1-3	?	i	i	31.6µM
CCc1cc(C(=O)N2CCCc3ccccc32)sc1C	nt	nt	nt	i
NC(=S)N/N=C/c1ccc(-c2cc(Cl)c(Cl)cc2Cl)o1	i	i	20µM	i
Cc1cccc(CN2CCN(Cc3ccco3)CC2)c1	?	i	i	?
CC(C)Nc1ccc(Nc2ccnc3cc4ccccc4cc23)cc1	i	i	i	7.9µM
COC(=O)c1cccnc1N1CCN(c2ccccc2F)CC1	i	i	0.159µM	i
Nc1c(C(=O)NC2CC2)sc2nc3c(c(-c4ccco4)c12)CC/C3=C/c1ccco1	5.61µM	i	i	i[2.32 µM]
O=C(OCC(=O)c1ccc(Cl)s1)c1cnccn1	i	i	?	i
Oc1ccc(/C=N/Nc2ccnc3cc(Cl)ccc23)cc1O	i	i	11.2µM	i
CCc1ccccc1-n1c(SCC(=O)NC)nnc1-c1cccnc1	i	35µM	i	i
Cn1nc(C(=O)Nc2cccc(Cl)c2)cc1C(=O)Nc1cccc(Cl)c1	i	i	15.8µM	i
O=C(CSc1nc2cc([N+](=O)[O-])ccc2n1-c1ccccc1)NCc1ccc2c(c1)OCO2	7.92µM	i	i	i
CN1CC(C(=O)c2ccc(Cl)cc2)C(c2ccc(Cl)cc2Cl)C1 (centres undefined)	i	i	i	31.6µM
O=C(O)COc1ccccc1-c1nc(-c2ccccc2)c(-c2ccccc2)[nH]1	i	i	3.16µM	i
Cc1ccc2c(c1)N(CC(=O)Nc1ncccc1C)C(=O)C(C(C)C)O2 (centres undefined)	i	i	i	i
COc1cccc2c(=O)n(CC(=O)Nc3ccc(F)cc3F)ccc12	i	?	25.1µM	i
NCC1O[C@@H](OC2C(N)C[C@H](N)[C@@H](O[C@H]3OC(CO)C(O)C(N)C3O)C2O)C(N)C(O)C1O (some centres undefined)	i	nt	nt	nt
CCC(=O)NC(c1cccs1)c1cc([N+](=O)[O-])c2cccnc2c1O (centres undefined)	?	i	i	?
CCOc1cccc(Nc2nn(-c3ccc(OC(F)(F)F)cc3)nc2C(C)=O)c1	nt	i	nt	nt
COc1ccc(N(CC(=O)NCc2ccccc2)S(=O)(=O)c2c(C)nn(C)c2C)cc1	i	?	8.91µM	i
SMILES	Giardia FBPA inh	AmpC detergent	AmpC no deterg	AMA1-RON2 inh
COn1c2c(c3c4nonc4ccc31)CCCC2	?	i	i	i
COc1ccc(OCC2c3cc(OC)c(OC)cc3CCN2C(=O)COc2ccc(Cl)cc2Cl)cc1 (centres undefined)	nt	i	nt	nt
CC(C)(C)c1nnc(N/N=C/c2ccc(Br)cc2)n(N)c1=O	i	i	i	i
O=C(Nc1cc(Cl)cc(Cl)c1)c1cc(S(=O)(=O)N2CCC3(CC2)OCCO3)ccc1F	nt	i	nt	nt
COc1cc(F)ccc1S(=O)(=O)N1CCN(c2ccccc2)CC1	i	i	i	i
Cc1cc(Nc2ccc(C)c(F)c2)n2ncnc2n1	i	i	i	i
O=C(c1ccc(F)cc1F)N1CCN(c2ccccn2)CC1	i	i	i	i
COc1cc2ccc(=O)oc2c(O)c1O	25.1µM	nt	nt	i
COC(=O)c1ccc(NC(=O)CSc2nnc(-c3cccnc3)o2)cc1	nt	?	i	i
CCC(=O)OC1(C(C)=O)CCC2C3CCC4=CC(=O)CCC4(C)C3CCC21C (centres undefined)	nt	nt	nt	i
COc1ccc(C(=O)c2ccc(O)cc2)c(O)c1O	22µM	nt	nt	nt
O=C1C(=C(c2ccccc2)c2ccccc2)Nc2ccccc21	i	i	i	25.1µM
